Records with an inconclusive call do not appear. Where a call stands in place of a potency, no number is given. Active and inactive are the calls of the source. Calls come from the whole dose curve; as a rule, active = well fitted inhibition curve with a large enough effect; inconclusive = small, poorly fitted or top-dose-only effect; inactive = no such curve, though single readings can be large or run the other way.
These compounds were tested against Cytochrome P450 2C9 (Homo sapiens) (UniProt P11712) (assay: qHTS Assay for Inhibitors and Substrates of Cytochrome P450 2C9 (AID 883; note: nearly all actives have a fitted effect of over 60% in size)). Conditions: recombinant CYP2C9, luciferin-H luminescence, 60 min; series mostly up to 57.1 µM.
Chain of Cytochrome P450 2C9 (Homo sapiens) (P11712 whole entry, looked up): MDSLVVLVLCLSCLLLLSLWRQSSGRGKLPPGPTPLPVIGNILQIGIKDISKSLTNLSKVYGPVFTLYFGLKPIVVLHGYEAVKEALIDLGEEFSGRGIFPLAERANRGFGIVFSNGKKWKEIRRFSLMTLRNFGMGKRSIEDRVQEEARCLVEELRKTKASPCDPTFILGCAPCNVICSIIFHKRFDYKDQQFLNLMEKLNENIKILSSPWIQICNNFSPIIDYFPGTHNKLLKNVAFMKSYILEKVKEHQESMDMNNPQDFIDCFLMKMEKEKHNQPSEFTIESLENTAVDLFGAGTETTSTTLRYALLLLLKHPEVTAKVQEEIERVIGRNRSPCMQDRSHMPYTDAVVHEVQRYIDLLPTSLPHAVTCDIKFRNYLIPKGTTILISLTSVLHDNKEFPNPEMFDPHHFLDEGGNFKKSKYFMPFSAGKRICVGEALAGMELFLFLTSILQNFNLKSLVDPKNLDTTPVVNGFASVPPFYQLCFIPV
Description: NIH Molecular Libraries Screening Centers Network [MLSCN] NIH Chemical Genomics Center [NCGC] MLSCN Grant: None NCGC Assay Overview: The P450 gene superfamily is involved in the metabolism and clearance of xenobiotics. This assay used human CYP2C9 to measure the hydroxylation of deoxyluciferin (Luciferin-H; P450 Glo-Buffer) to luciferin. The luciferin is then measured by luminescence after the addition of a luciferase detection reagent. Luciferin-H concentration in the assay was equal to its Michaelis constant KM for CYP2C9. Inhibitors and some substrates limit the production of luciferin, and decrease measured luminescence.
NCGC Assay Protocol Summary: Two uL of enzyme and substrate mix (final concentrations: 10nM CYP2C9, 100uM Luciferin-H, 25mM KPO4) were dispensed into a white, solid bottom 1536-well microtiter plate. 23nL of compound was transferred by a pin tool. The plate was incubated at 37C for 10 min. Two uL of an NADPH regeneration solution (Promega supplied reagent) was dispensed and the reaction was allowed to continue for 60 min at 37C. Then the reaction was stopped by reconstituted P450 Glo-Buffer. After another 20 min of incubation the plate was read on the ViewLux (Perkin Elmer) at 60 sec exposure and 2x2 binning. This protocol was carried out with Promega-Glo reagents and further information can be found at http://www.promega.com/tbs/tb325/tb325.pdf. Data were normalized to the to AC100 inhibition (57uM sulphaphenazole). Keywords: P450, CYP2C9, Luciferase, MLSMR, MLSCN, NIH Roadmap, qHTS, NCGC
With `CCOC(=O)C1=C[C@@]2(CC)CCCN3CCc4c(n1c1ccccc41)[C@H]32` the Potency was “inactive”. In the case of `O=c1[nH]cnc2[nH]ncc12`, the Potency is reported as “inactive”. `CC(C)(Sc1ccc(CCN(CCCCC2CCCCC2)C(=O)NC2CCCCC2)cc1)C(=O)O` was tested, and the Potency was 31.6 µM (active). In the case of `CC(=O)Oc1ccccc1C(=O)O`, the Potency is reported as “inactive”. In the case of `Clc1cccc(Cl)c1NC1=NCCN1`, the Potency is reported as 7.94 µM (active). With `N[C@@H]1CONC1=O` the Potency was “inactive”. For `N=c1nc(N2CCCCC2)cc(N)n1O`, the Potency was “inactive”. With `COc1ccc2nc(S(=O)Cc3ncc(C)c(OC)c3C)[nH]c2c1` (stereo not given) the Potency was “inactive”. `C1COC(NC(C2CC2)C2CC2)=N1` was tested, and the Potency was “inactive”. `NC(=O)c1cnccn1` was tested, and the Potency was “inactive”.
Potency is the fitted concentration of half-maximal effect.
